Test in all cases: qHTS profiling for inhibitors of Plasmodium falciparum proliferation (AID 504749); note: nearly all actives have a fitted effect of over 60% in size
Holding throughout (conditions): P. falciparum in erythrocytes, SYBR Green DNA, 72 h; series mostly up to 28.7 µM

Test [1] concerns 3D7. A digest of the protocol:
(§1)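 Readout was DNA-dye fluorescence from lysed cultures, ex 485/em 535 nm. Parasitized red cells had grown 72 h with compound; data scaled between 0.29 uM artemisinin and DMSO wells and corrected using vehicle-only plates.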

Test [2] relates to AA1029. Put shortly: as §1
The test system of test [3] is CP194. A digest of the protocol: as §1
For test [4], the system named is CP266. Put shortly:
as §1

Test [5] has as its system DFO2036. Put shortly:
as §1

Test [6] concerns AS120. Put shortly:
as §1

Test [7] deals with CP217. A digest of the protocol:
as §1

Test [8] concerns CP247. A digest of the protocol:
as §1

The subject of test [9] is CP256. Put shortly: as §1
The subject of test [10] is CP265. A digest of the protocol:
as §1

The subject of test [11] is CP335. A digest of the protocol: as §1
Test [12] relates to DIV14. Put shortly: as §1
The test system of test [13] is DIV30. A digest of the protocol: as §1
The test system of test [14] is GB4. A digest of the protocol:
as §1

The subject of test [15] is HB3. Put shortly:
as §1

Test [16] deals with N140. Put shortly:
as §1

For test [17], the system named is P94_40. A digest of the protocol:
as §1

Test [18] relates to PAD. Put shortly: as §1
The subject of test [19] is PC26. Put shortly: as §1
In test [20] the test system is SC27B. A digest of the protocol:
as §1

Records with an inconclusive call do not appear. The source made the active and inactive calls. Calls come from the whole dose curve; as a rule, active = well fitted inhibition curve with a large enough effect; inconclusive = small, poorly fitted or top-dose-only effect; inactive = flat fitted curve, though single readings scatter.
Potency is the fitted concentration of half-maximal effect.

For the compound `CC1CC[C@@]2(NC1)OC1CC3C4CC[C@@H]5CC(O)CC[C@@]5(C)C4CC[C@]3(C)C1C2C` (some centres not stated), the Potency result in test [1], in test [2], in test [3], in [4] and in test [5] was “inactive” in each case.

Turning to `C[C@@H](N)[C@@H](O)c1ccc(O)c(O)c1`, the Potency result in test [1], in test [2], in test [6], in test [3], in [7] and in [8] was “inactive” throughout. The Potency result in test [9], in test [10], in test [4], in test [11], in test [5] and in test [12] was “inactive” in each case. Moreover, the Potency entry in test [13], in test [14], in [15], in test [16], in test [17] and in [18] was “inactive” in each case. Besides, the Potency result in [19] and in [20] was “inactive” in each case.

Regarding `CCCC(C)C1(CC)C(=O)NC(=S)NC1=O` (configuration not stated), the Potency result in test [1], in test [2], in test [6], in test [3], in [7] and in test [8] was “inactive” throughout. For the same compound, the Potency result in test [9], in test [10], in test [4], in test [11], in test [5] and in [12] was “inactive” in each case. Moreover, the Potency entry in [13], in [14], in test [15], in [16], in test [17] and in [18] was “inactive” throughout. Further, the Potency result in test [19] and in [20] was “inactive” throughout.

Take `C=C1CC2C(CC[C@]3(C)C(=O)CCC23)[C@]2(C)C=CC(=O)C=C12` (some centres not stated): the Potency result in test [1], in test [2], in test [6], in test [3], in test [7] and in test [8] was “inactive” each time. Further, the Potency result in [9], in test [10], in test [4], in test [5], in test [12] and in test [13] was “inactive” throughout. Moreover, the Potency entry in test [14], in [15], in [16], in test [17], in [18] and in [19] was “inactive” each time. Moreover, the Potency entry in test [20] is “inactive”.

Turning to `C[C@]12CCC3C(CCC4=C(Cl)C(=O)CC[C@@]43C)C1CCC2O` (some centres not stated), the Potency result in test [1], in test [2], in [6], in test [3], in test [7] and in test [8] was “inactive” in each case. Moreover, the Potency entry in test [9], in test [10], in [4], in [11], in [5] and in test [12] was “inactive” in each case. In addition, the Potency result in test [13], in [14], in test [15], in test [16], in test [17] and in test [18] was “inactive” in each case. In addition, the Potency result in test [19] and in test [20] was “inactive” in each case.

Regarding `C#CC1(O)C=CC2C3CCC4=CC(=O)CCC4C3CCC21CC` (configuration not stated), the Potency entry in test [6], in test [7] and in [16] was “inactive” each time. Moreover, the Potency is 6.31 µM (active) in [8], 6.75 µM (active) in test [12], 10 µM (active) in test [15] and 6.75 µM (active) in [19].

For the compound `C[C@]12CC[C@H]3[C@@H](CC[C@@]45O[C@@H]4C(=O)C(C#N)C[C@]35C)[C@@H]1CC[C@@H]2O` (some centres not stated), the Potency result in test [1], in test [8], in test [4], in [11], in [12] and in test [13] was “inactive” throughout. Further, the Potency entry in test [15], in test [17], in test [18] and in [19] was “inactive” throughout.

For the compound `C=CC[C@]1(O)CCC2C3CCC4=CCCCC4C3CCC21C` (some centres not stated), the Potency entry in test [1], in test [2], in test [6], in test [3], in [7] and in [8] was “inactive” throughout. Moreover, the Potency entry in [9], in test [10], in test [11], in test [5], in [13] and in [14] was “inactive” throughout. Moreover, the Potency entry in test [16], in [18], in [19] and in [20] was “inactive” throughout.

For `NC(Cc1ccc(Oc2cc(I)c(O)c(I)c2)c(I)c1)C(=O)O` (configuration not stated), the Potency entry in test [1], in test [2], in test [6], in test [3], in test [7] and in test [9] was “inactive” in each case. For the same compound, the Potency entry in test [10], in test [4], in test [11], in [12], in [13] and in test [14] was “inactive” throughout. The Potency result in test [15], in [18], in test [19] and in test [20] was “inactive” each time.

As for `CC12CCC3C4CCC(=O)C(O)=C4CCC3C1CCC2OC(=O)CCC1CCCC1` (configuration not stated), the Potency entry in test [1], in test [2], in test [6], in test [3], in test [7] and in test [8] was “inactive” throughout. Also, the Potency entry in test [9], in [10], in test [4], in test [11], in test [5] and in test [12] was “inactive” each time. For the same compound, the Potency result in [13], in test [14], in [15], in test [16], in test [17] and in test [18] was “inactive” throughout. For the same compound, the Potency entry in test [19] and in test [20] was “inactive” throughout.

As for `CN(C)[C@@H](Cc1ccccc1)c1ccccc1`, the Potency entry in [1], in [6], in [3], in [7], in test [9] and in test [10] was “inactive” in each case. Further, the Potency entry in [4], in test [11], in test [5], in [13], in [15] and in test [16] was “inactive” in each case. The Potency result in [17], in [18], in test [19] and in test [20] was “inactive” throughout. Further, the Potency in test [8] is 10 µM (active).

`COC(=O)C1C(OC(=O)c2ccccc2)CC2CCC1N2C` (configuration not stated): the Potency entry in test [1], in [2], in test [6], in test [3], in test [7] and in [8] was “inactive” in each case. Further, the Potency entry in test [9], in [10], in test [4], in [11], in test [5] and in test [12] was “inactive” each time. Also, the Potency result in [13], in test [14], in test [15], in test [16], in test [17] and in [18] was “inactive” each time. Also, the Potency entry in test [19] and in [20] was “inactive” each time.

On to `CC(=O)O[C@H]1C[C@H](O[C@H]2[C@@H](O)CC(O[C@H]3[C@@H](O)C[C@H](O[C@H]4CC[C@@]5(C)[C@H](CC[C@@H]6[C@@H]5CC[C@]5(C)[C@@H](C7=CC(=O)OC7)CC[C@]65O)C4)O[C@@H]3C)O[C@@H]2C)O[C@H](C)[C@H]1O[C@@H]1O[C@H](CO)[C@@H](O)[C@H](O)[C@H]1O` (some centres not stated), for which the Potency entry in test [2], in [6], in test [3], in test [7], in test [8] and in test [9] was “inactive” throughout. The Potency entry in [10], in test [4], in [11], in [5], in [13] and in [14] was “inactive” in each case. Moreover, the Potency result in [15], in test [16], in test [17], in test [18] and in test [20] was “inactive” each time.

Regarding `CC(=O)[C@H]1CC[C@H]2C3CC[C@H]4C[C@H](O)CC[C@]4(C)C3CC[C@]12C` (some centres not stated), the Potency entry in [1], in test [2], in test [6], in [3], in test [7] and in test [8] was “inactive” throughout. Besides, the Potency entry in [9], in [10], in [4], in test [11], in test [5] and in test [12] was “inactive” each time. Further, the Potency entry in test [13], in test [14], in test [15], in [16], in [17] and in test [18] was “inactive” in each case. Besides, the Potency result in test [19] and in test [20] was “inactive” in each case.

Values taken from PubChem BioAssay (NCATS).
